Results reported in ChEMBL document CHEMBL3433997, “St. Jude Leishmania screening dataset” (2016).

Molecular target: Solute carrier family 2, facilitated glucose transporter member 1 (Homo sapiens) (UniProt P11166)
Test: ST_JUDE_LEISH: Cytotoxicity at 2uM final concentration against transgenic Leishmania Mexicana promastigotes LmGLUT1 that are glucose transport deficient and complemented with the human glucose transporter GLUT1. Activity is measured by DNA content using SYBR green in vitro
Assay type: functional

Sequence of Solute carrier family 2, facilitated glucose transporter member 1 (Homo sapiens) (P11166 whole entry): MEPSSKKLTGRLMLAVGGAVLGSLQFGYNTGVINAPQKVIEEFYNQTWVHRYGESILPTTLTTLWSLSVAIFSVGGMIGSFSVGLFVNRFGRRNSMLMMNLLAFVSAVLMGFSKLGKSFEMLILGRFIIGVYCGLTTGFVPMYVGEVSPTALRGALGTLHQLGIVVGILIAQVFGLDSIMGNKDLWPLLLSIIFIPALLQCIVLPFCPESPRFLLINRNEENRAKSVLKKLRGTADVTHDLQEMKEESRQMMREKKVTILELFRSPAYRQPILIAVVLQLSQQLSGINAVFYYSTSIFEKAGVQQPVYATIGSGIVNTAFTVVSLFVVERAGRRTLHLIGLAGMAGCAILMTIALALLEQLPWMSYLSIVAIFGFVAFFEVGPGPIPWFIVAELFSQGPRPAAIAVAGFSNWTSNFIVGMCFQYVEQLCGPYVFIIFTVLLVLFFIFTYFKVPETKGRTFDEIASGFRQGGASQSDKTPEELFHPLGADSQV

SMILES | inhibition
O=C(Nc1ccc(Oc2cccnc2)cc1)C1CCN(Cc2cc(Cl)ccc2O)CC1 | 2.3%
Cc1cccc2nc(-c3ccc(-c4ccc(CNCc5cnn(-c6ccccc6)n5)cc4)s3)[nH]c12 | -1.78%
CCCN(c1ccc(O)c(CN2CCCCC2)c1)c1ccc([N+](=O)[O-])cn1 | 1.28%
Oc1cccc2c1CC(NCc1ccccc1)CC2 (stereo not given) | 1.86%
C(=N\Nc1nccc2sc(-c3ccccc3)cc12)/c1cccnc1 | 4.32%
CC(=Nc1ccc(Cl)c(Cl)c1)N(C)C | 0.17%
Cc1ccc(C)c(CC(=O)N2CCC(n3c(C)nc4ccc(F)cc43)CC2)c1 | 4.03%
O=C(Nc1cccc(C(F)(F)F)c1)c1cccc(S(=O)(=O)NCC2CCN(CC3CCCCC3)CC2)c1 | 0.21%
Oc1ccc2[nH]cc(C3CCN(CCCCCCCCCN4CCC(c5c[nH]c6ccc(O)cc56)CC4)CC3)c2c1 | -1.57%
Cc1ccc2ccccc2c1CCCON1C(=N)N=C(N)NC1(C)C | 4.76%
COc1ccc(-n2ccnc2SCC(=O)Nc2cc(Cl)ccc2OC)c(OC)c1 | 2.64%
Cc1cccc2nc(-c3cccc(-c4cccc(CNCCc5cccn5C)c4)c3)[nH]c12 | 0.04%
CC1(C)NC(N)=NC(=N)N1OCCCc1ccc(Cl)cc1Cl | 2.76%
COc1cccc2cc(C(=O)N[C@@H](CC(C)C)C(=O)N[C@H](C=NN3CCOC3=O)Cc3ccccc3)oc12 | -0.71%
NC(=O)COc1cccc2c1CCN(CCN1CCC(NC(=O)c3ccc(-c4ccc(Cl)cc4)cc3)CC1)C2 | 1.06%
Cc1ccc(CNC(=O)c2ccc(CN3CCCN(Cc4ccsc4)CC3)cc2)cc1 | 1.42%
CCCc1cc(NC2CCN(C)CC2)nc(Nc2ccc(F)cc2)n1 | 10%
CN1CCN(CC2(Nc3nccc(NCCc4cn(C)c5ccccc45)n3)CCCCC2)CC1 | 0.99%
COc1ccc(C(C(=O)NC2CCN(C[C@H](O)c3ccnc4ccc(OC)cc34)CC2)N2CCc3ccccc3C2)cc1 (stereo not given in full) | 2.66%
Cc1cc(=O)c(-c2ccc(Oc3cccc(Cl)c3)cc2)c(C)[nH]1 | 6.01%

SMILES | inhibition
CCCNC(=O)Nc1cc2cc(-c3cccc(CN4CCCCC4)c3)ccc2n2c(C)nnc12 | 0.33%
COc1ccc2ncc(F)c(CCN3C[C@H](CNCc4cc(C#N)c5c(c4)OCCO5)[C@H](O)C3)c2n1 | 7.97%
CCCCCCN1CCC(NCc2cccc3ccccc23)CC1 | 7.18%
Cn1c(N)cc(-c2cccc(I)c2)c2c(=O)nc(N)nc1-2 | 4.12%
CN(C)CCN(C)Cc1cccc(-c2ccc3c(Nc4cc(O)c(Cl)cc4F)ccnc3c2)c1 | 1.45%
Oc1ccc(CCNc2nc(NCCCOc3ccccc3-c3cccc(C(F)(F)F)c3)nc(N3CCNCC3)n2)cc1 | 4.36%
Cc1ccc(Cn2ncc(N3CCC(N)CC3)c(Cl)c2=O)cc1NC(=O)Nc1ccc(-c2ccccc2)cc1 | 14.2%
CCCC(CNCc1cccc(I)c1)CNc1cc(=O)c2ccccc2[nH]1 (stereo not given) | 1.04%
CCn1c(-c2nonc2N)nc2c(-c3ccccc3)ncc(OCCCCNCCc3ncc[nH]3)c21 | -0.2%
N#Cc1ccc(Sc2nnc(-c3ccccc3Cl)n2CC2CCCCC2)cc1[N+](=O)[O-] | 2.9%
Clc1ccccc1/C=C/c1cncnc1Nc1ccc2[nH]c(Cc3ccccc3)nc2c1 | 7.21%
CCCCCCCCCCNCC(O)c1ccc(O)c(C(=O)OC)c1 (stereo not given) | -0.21%
CCc1cn(CCOC)c2ccc(C(=O)N[C@@H](Cc3ccccc3)[C@H](O)CNC(C)(C)CCCC(C)C)cc12 | 0.24%
COc1ccc(CN(C)CCCc2ccc(NC(=O)c3cccc4c(O)c5ccccc5nc34)cc2)cc1OC | 6.56%
O=C(Nc1cccc(-c2nc3ccccc3s2)c1)c1ccccc1[N+](=O)[O-] | 0.94%
O=C(NCCNc1ccnc(Nc2ccc(F)cc2)n1)c1cc2ccccc2s1 | 5.85%
Cc1ccc(CN2CCN(c3cc4c(cc3Cl)CCN4C(=O)Cc3ccc(Cl)c(NC(=O)Nc4cccc(C#N)c4)c3)CC2)cc1 | -1.29%
N#Cc1cccc(C(=O)Nc2cccc(-c3ccc(CN4CCCC4)cc3)c2)c1 | 1.56%
COc1ccc(CNC2CCN(C)CC2)cc1-c1cccc(S(=O)(=O)NCc2ccccc2)c1 | 1.72%
COc1ccc(-n2nc(C)c3c2NC(=O)CC3c2ccccc2OCc2ccc(F)cc2)cc1 (stereo not given) | 4.97%
